The values below come from the supplement of paper PMC10338343.

± gives the standard deviation. Bounds are passed on as bounds.
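Note: 1 nM active piRISC with 0.1 nM target library at 33 °C single turnover.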

The test system of the assay is MILI (PIWIL2) piRISC loaded with piRNA #1 (26 nt). In words: pre-steady-state target cleavage rate (min^-1); guide: piRNA #1 5'p-UGAGGUAGUAGGUUGUAUAGUAUCCA; MIWI and MILI are mouse PIWI proteins and EfPiwi is from a freshwater sponge; tags in brackets are library labels; higher = faster piRNA-guided slicing of the target. As to conditions: auxiliary factor: 500 nM mouse GTSF1. The procedure, abridged:
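At 33 °C in HEPES–potassium acetate buffer, a transcribed, DNA-blocked target RNA library […] was exposed for 0–8 or 0–960 min to 1 nM active affinity-purified piRISC carrying a single synthetic guide, with or without 500 nM GTSF1 partner protein. Uncleaved targets were sequenced and normalised to depth and to weakly complementary targets. With three trials pooled and k3 capped at 0.0001 min^-1, a burst-and-steady-state fit produced the pre-steady-state cleavage rate.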
In the case of GGAGACCUAUGAUAUCAAGCUACUACCUGA, the “pre-steady-state target cleavage rate” value is 0.00472 ± 0.003.
Take GGAGACCUAUGAUAUGUUCCUAGUACCUGA: the “pre-steady-state target cleavage rate” value was below 0.0001.
In the case of GGAGACCUAUCUUUACAACCUUCUACCUCA it was 0.00489 ± 0.0025.
For GGAGACCUAUCAAUACAACCUACUACCUCA the value was 0.0355 ± 0.0083; for GGAGACCUAUGAUAUGUUGCUACUAGGACA, below 0.0001.
In the case of GGAGACCUUACUUUUCAACCUACUACCUCA it was 0.0874 ± 0.01.
As for GGAGUGGAUACUAUAGAACCAACUACCUCA, the “pre-steady-state target cleavage rate” value was 0.00293 ± 0.0022.
For GGAGAGGAUACUAAAGAACCUACUACCUCA, the “pre-steady-state target cleavage rate” value was 0.179 ± 0.0099.
In the case of GGAGACCUAUCUUUACAACCUACUACGUCA it was 0.0265 ± 0.0062; in that of GGAGACCUUUACUAUACAACCUACUACCUCA, 0.154 ± 0.012; in that of GGAGUGGAUACUAUACAACCUACUUGGUCA, below 0.0001.
In the case of GGAGACCUAUGAAAACAACCUACAACCUCA it was 0.00529 ± 0.0026; in that of GGAGUGGAUACUUAACAACCUACUACCUCA, 0.157 ± 0.0088; in that of GGAGACCUAUGUUUUCAACCUACUACCUCA, 0.00894 ± 0.0025.
In the case of GGAGACCUAUGAAUACAACCUACUAUCCUCA it was 0.00841 ± 0.0026; in that of GGAGACCUAUCUAAACAACCUAGUACCUCA, 0.0109 ± 0.0036.
On to GGAGACCUAUGUAAUCAACCUACUACCUCA, for which the “pre-steady-state target cleavage rate” value is 0.00445 ± 0.003.
For GGAGACCUAUGAUUACAACCUACUCCUCA the value was below 0.0001.
For GGAGACCUAUGAAUACAACCUACUACUUCA the value was 0.00709 ± 0.0022.
As to GGAGACGAUACUAUACAUGGUACUACCUCA, the “pre-steady-state target cleavage rate” value turned out to be 0.00601 ± 0.0019.
In the case of GGAGACCUUACUAAACAACCAACUACCUCA it was 0.00386 ± 0.0036; in that of GGAGACCUAUGAUUACAACCUACUACCGUCA, 0.00492 ± 0.0022.
For the sequence GGAGACCUAUGUUUACAACCUACAACCUCA, the “pre-steady-state target cleavage rate” value came out at 0.0131 ± 0.0031.
In the case of GGAGACCUAUGAUUACAACCUACUAGCUCA, the “pre-steady-state target cleavage rate” value stood at 0.00322 ± 0.0026.
